L3MBTL1 block = L3MBTL1 (human) inhibition; actives 0.66% (n = 230,000); Potency, µM (doses to about 57.1 µM), hits mostly inhibitors; AlphaScreen L3MBTL1–H3K9me1 peptide binding; further: nearly all actives have a fitted effect of over 60% in size
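Displacement of a biotinylated histone H3(1-15) peptide monomethylated at Lys9 (75 nM) from L3MBTL1 (50 nM) was measured by AlphaScreen after a 30 min room-temperature compound incubation; cefsulodin titration served as intraplate control.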
HP1b chromo inh = blocks HP1-beta chromodomain binding to methylated histone tails; P83916; AlphaScreen HP1-beta / biotin-H3K9me3 peptide binding; Potency, µM (top dose mostly 114 µM), usual class: inhibitors; actives 0.56% (n = 390,000); AID 540317; further: nearly all actives have a fitted effect of over 70% in size
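AlphaScreen: HP1-beta (50 nM) preformed 30 min with biotin-H3(1-18)K9me3 peptide (50 nM) in PBS pH 7.4, 0.01% Tween-20. Compound added for 30 min at RT, then streptavidin donor/nickel chelate acceptor beads (10 ug/mL) for 30 min.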
JMJD2A Tudor inh = blocks the human JMJD2A Tudor domain; AID 504339; actives 4.4% (n = 390,000); Potency, µM (highest dose often 114 µM), usual class: inhibitors; O75164; AlphaScreen JMJD2A-Tudor / H3K4me3 peptide binding; further: nearly all actives have a fitted effect of over 50% in size
GLS inhibitor = blocks human kidney-isoform glutaminase activity; O94925; GLS enzymatic activity, qHTS titration; Potency, µM (doses to about 45.5 µM), actives largely listed as inhibitors; actives 0.21% (n = 410,000); AID 624170
Target sequence (O94925 whole entry, looked up, canonical isoform): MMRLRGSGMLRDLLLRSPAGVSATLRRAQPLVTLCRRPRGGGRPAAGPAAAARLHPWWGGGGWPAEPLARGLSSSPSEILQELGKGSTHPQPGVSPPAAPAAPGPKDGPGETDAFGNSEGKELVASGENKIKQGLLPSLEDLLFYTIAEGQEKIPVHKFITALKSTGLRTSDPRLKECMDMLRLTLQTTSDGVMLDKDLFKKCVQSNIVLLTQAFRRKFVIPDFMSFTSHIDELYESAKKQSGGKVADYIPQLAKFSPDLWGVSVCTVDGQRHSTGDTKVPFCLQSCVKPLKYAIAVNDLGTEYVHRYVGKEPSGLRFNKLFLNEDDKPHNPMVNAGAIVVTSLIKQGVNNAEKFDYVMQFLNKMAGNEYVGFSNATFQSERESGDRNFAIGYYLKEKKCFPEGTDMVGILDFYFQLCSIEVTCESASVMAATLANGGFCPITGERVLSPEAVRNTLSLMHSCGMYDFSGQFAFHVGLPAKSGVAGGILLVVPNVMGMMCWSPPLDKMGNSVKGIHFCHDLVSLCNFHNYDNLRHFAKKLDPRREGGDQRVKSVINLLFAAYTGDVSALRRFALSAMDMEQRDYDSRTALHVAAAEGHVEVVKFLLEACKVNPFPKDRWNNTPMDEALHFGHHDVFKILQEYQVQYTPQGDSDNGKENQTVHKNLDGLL
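Assay buffer: 45 mM KH2PO4 pH 8.2, 0.02% Tween-20. hKGA acts on L-glutamine (1 mM solution added); product glutamate is reported by an oxidase/peroxidase Amplex Red coupling, with fluorescence taken at baseline and 30 min.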
G9a inh = inhibitors of human histone lysine methyltransferase G9a; G9a H3K9 monomethylation, AlphaScreen, 2 h; Potency, µM (titrated, usually from 102 µM), hits mostly inhibitors; actives 8.8% (n = 350,000); Q96KQ7; AID 504332; further: nearly all actives have a fitted effect of over 75% in size
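Compounds were preincubated with 20 nM G9a for 15 min, after which biotinylated H3K9 peptide (500 nM) and SAM (20 uM) started a 2 h room-temperature reaction. Monomethylated product was quantified by antibody-based AlphaScreen chemiluminescence.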
BAZ2B block = BAZ2B (human) inhibition; Potency, µM (top dose mostly 114 µM), hits mostly inhibitors; Q9UIF8; AlphaScreen BAZ2B-H3K14Ac peptide displacement; actives 4.4% (n = 360,000); further: nearly all actives have a fitted effect of over 60% in size
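AlphaScreen displacement: compounds (up to 110uM) incubated 30 min at room temperature with a preformed 50 nM BAZ2B/50 nM biotinylated H3K14Ac peptide complex in PBS pH 7.4 with Tween-20. Donor and acceptor beads at 10 ug/mL final added, 20 min light-protected before reading.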
Hits are given with their value; - = inactive; ? = inconclusive; . = no result shown; [ ] = remark or other dose. Rows were chosen to be rich in hits. Some 10% of all compounds tested hit in one or more screens of this group. The call rests on the fitted dose curve; in most records, active means well fitted curve in the direction sought with a large enough effect; inconclusive means small, poorly fitted or top-dose-only effect, or another doubt; inactive means no such curve, though single readings can be large; an effect the other way counts as inactive or inconclusive.

SMILES	L3MBTL1 block	HP1b chromo inh	JMJD2A Tudor inh	GLS inhibitor	G9a inh	BAZ2B block
NC1CCN(c2c(F)cc3c(=O)c(C(=O)O)cn(C4CC4)c3c2Cl)C1 (stereo not given)	-	-	-	-	71µM	?
C[C@@H](O)CNC(C)(C)CC(=O)N[C@@H]1CCc2ccccc2N(Cc2ccc(-c3ccccc3-c3nn[nH]n3)cc2)C1=O	.	.	.	.	-	.
COc1cccc(C2C(C(=O)c3sc(C)nc3C)=C(O)C(=O)N2CCN2CCOCC2)c1OC (stereo not given)	-	-	-	-	?	?
Cc1ccc(S(=O)(=O)Cc2nc(-c3ccc(C(=O)NCc4ccccc4F)cc3)oc2C)cc1	.	-	-	.	-	?
COC(=O)[C@H]1[C@H]2C[C@@H]3c4[nH]c5ccccc5c4CCN3C[C@H]2C[C@@H](OC(=O)c2cc(OC)c(OC)c(OC)c2)[C@@H]1OC	.	.	.	-	?	.
Cc1ccc(S(=O)(=O)NCCSc2nnc(N)s2)cc1	-[11.4 µM]	-	-	-	12.6µM	-
CN(C)c1ccc(CNS(=O)(=O)c2ccc3[nH]c4c(c3c2)CCCCC4)cc1	.	-	-	-	?	-
O=C(O)c1ccc(/C=N/N2CCN(C3c4ccccc4-c4ccccc43)CC2)cc1	.	-	-[11.4 µM]	-	.	45µM
CCCC(=Nc1ccccc1)C1=C(O)C(C(=O)OC)C(C)(C)CC1=O (stereo not given)	-	-	-	-	?	?
O=c1cc(-c2cccc(F)c2)[nH]c2cc(F)ccc12	.	.	.	.	-	.
COCCCN(C(=S)NC(=O)C(C)(C)C)c1c(N)n(Cc2ccccc2)c(=O)[nH]c1=O	-	-	-	-	-	-
Cc1ccc(-c2csc3nc[nH]c(=S)c23)cc1	-	-	-	-	-	?
COc1cccc(C(=O)CSc2nnc(CNS(=O)(=O)c3ccc(C)cc3)n2C)c1	.	?	20µM	-	3.2µM	-
Cc1ccc(-c2nnc3ccccc3c2C(=O)Nc2cccc(C(F)(F)F)c2)cc1	.	-	-	-	-	-
COc1ccc(C2c3c(oc4cc(C)cc(C)c4c3=O)C(=O)N2Cc2ccco2)cc1OC (stereo not given)	.	-	-	-	-	-
Oc1ccc(/C=N/NC(=S)N2CCOCC2)cc1	-	-	-	-	50µM	-
COC(=O)/C=C1\N/C(=N\c2nc(C)cc(C)n2)N(c2ccc(Cl)cc2)C1=O	-	-	20µM	-	.	-
O=C(OCc1ccc([N+](=O)[O-])cc1)c1cc(=O)c2ccccc2o1	.	-	-	-	50µM	-
CN1CCN(c2ccc(-c3cccc(NC(=O)COc4ccc(Cl)cc4)c3)nn2)CC1	-	-	-	-	50.1µM	-
O=C(CSc1nnc2[nH]c(=O)cc(-c3ccccc3)n12)Nc1ccc(OC(F)(F)F)cc1	.	-	-	-	?	-
CCOC(=O)c1c(NC(=O)c2ccc(S(=O)(=O)N3CCC(C)CC3)cc2)sc2c1CCN(C)C2	.	-	-	-	-	-
CCCC(O)(CCN1CCCCC1)c1ccc(OCC)cc1 (stereo not given)	-	.	-	-	-	-
CN1CCN(C(CNC(=O)c2c(F)cccc2F)c2ccc3c(c2)OCO3)CC1 (stereo not given)	.	-	-	-	-	-
C#CCOCCOCCOCCNc1nc(N2CCOCC2)nc(N2CCN(C(=O)[C@H](CCCN=C(N)N)n3cc(C(N)[C@@H](C)CC)nn3)CC2)n1 (stereo not given in full)	-	-	-	-	.	.
O=C(CSc1nc2ncc(Cl)cc2[nH]1)Nc1cccc(F)c1	.	-	-	-	50µM	-
SMILES	L3MBTL1 block	HP1b chromo inh	JMJD2A Tudor inh	GLS inhibitor	G9a inh	BAZ2B block
CCOc1ccc(NC(=O)CSc2nccn2C2CCCC2)cc1	.	-	-	-	-	-
O=C(/C=C1\SC(=O)NC1=O)Nc1ccc(C(=O)O)cc1	.	-	-[11.4 µM]	-	.	-
Cc1ccsc1C1C=C(c2cccc(Br)c2)Nc2ncnn21 (stereo not given)	-	-	-	-	10µM	-
Cc1ccccc1NC(=O)c1ccc(N(Cc2ccccc2)S(C)(=O)=O)cc1	.	-	-	-	-	-
CCN(CC(=O)Nc1ccc(NC(C)=O)cc1)C(=O)c1ccccc1SCc1c(C)noc1C	-	-	-	-	40µM	56µM
O=C(CSc1ccc(Cl)cc1)Nc1nnc(-c2ccco2)o1	-	-	?	-	-	50.1µM
COc1ccc(N=N/C(=C\O)C(=O)c2cccs2)cc1	?	?	15.8µM	-	20µM	11.2µM
CN(Cc1ccccc1)c1nc(-c2cccc([N+](=O)[O-])c2)nc2ccccc12	-	-	31.6µM	?	-	-
Cc1ccc(N2C(=O)c3cccc4c(C(=O)O)ccc(c34)C2=O)cc1	-	.	.	.	-	-
COc1cc(OC)c2ccc(=O)oc2c1C(CC(=O)N1CCCC(C)C1)c1ccc2c(c1)OCO2 (stereo not given)	.	-	?	-	-[12.7 µM]	50µM
Cn1nc(CC#N)c2c(=N)n(N)cnc21	.	-	32µM	-	.	.
C=C(C)C(=O)Nc1cccc(C2=NOC3(C2)C[C@@H](C(N)=O)N(C(=O)c2cc([N+](=O)[O-])cc([N+](=O)[O-])c2C)C3)c1 (stereo not given in full)	.	6.3µM	18µM	?	?	28µM
CCOc1ccc(C2CC(=O)n3nc(-c4ccc(C)cc4)nc3S2)cc1 (stereo not given)	.	-	-	-	?	-
C/C(=N/NC(=O)CNC(=O)c1cccnc1)c1cccc([N+](=O)[O-])c1	.	-	-	-	-	-
COc1ccc(-c2cc(C(F)(F)F)nc(SCCC(=O)Nc3ccc(NC(C)=O)cc3)n2)cc1	.	-	-	-	-	-
CCS(=O)(=O)c1ccc2oc(Nc3ccccc3Cl)nc2c1	.	-	-	-	-	-
CCSC1=NS(=O)(=O)c2ccccc21	.	.	-	.	.	.
CCN(CC)S(=O)(=O)c1ccc(N2CCOCC2)c(NC(=S)NC(=O)c2ccco2)c1	-	?	?	-	28µM	-
CCOC(=O)c1[nH]c2ccccc2c1NC(=O)c1cc(Cl)ccc1Cl	.	-	-	-	-	-
COCCNC(=S)NNc1ccc(Cl)c(C(=O)O)c1	-	-	-[11.4 µM]	-	18µM	?
COc1ccc(-n2cc(-c3ccccc3)[nH]c2=S)cc1	-	-	8.91µM	-	1.58µM	?
Cc1cc(NC(=O)CSc2cn(C)c3ccccc23)no1	.	-	-	-	25µM	-
COC(=O)C1CCN(C(=O)COC(=O)c2ccc3[nH]c4c(c3c2)CCCC4)CC1	-	?	?	-	50µM	?
CCCCNC(=S)Nc1cccc2cnccc12	-	-	-	-	44.7µM	-
Cc1ccc(CNC(=O)c2ccccc2N(C)S(C)(=O)=O)cc1	-	-	-	-	39.8µM	-
O=S(=O)(c1ccc(F)cc1)N1CCC(N2CCCCCC2)CC1	-	?	?	-	?	?
COc1ccc(CCNC(=O)CSc2nc(-c3ccc(F)cc3)cc(C(F)(F)F)n2)cc1OC	.	-	-	-	-	-
COc1ccc(S(=O)(=O)Nc2cc(C)c(O)cc2C(C)C)cc1	-	-	-	-	25µM	-
COc1ccc(Cl)c2c1[nH]c1nc(SCc3cccnc3)nnc12	-	-	-	-	?	-
CN(C)C(=S)NC(=NCc1ccc([N+](=O)[O-])cc1)c1ccccc1	.	-	-	-	71µM	-

From PubChem BioAssay
